NOMO-1 viab = STK33 inhibitor candidate reducing NOMO-1 cell viability. actives 7.5% (n = 37,000). NOMO-1 AML viability, CellTiter-Glo luminescence, 72 h. inhibition, % (no concentration beside the values); in the data active = inhibition above about 80%; inconclusive = no clear call, values can overlap the other calls
Shh pathway inh = blocks Sonic Hedgehog signaling; Shh-LIGHT2 Gli-luciferase reporter, 30 h; inhibition, % (no concentration beside the values); actives 2.1% (n = 22,000);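 active = mean inhibition across valid replicates above about 65%, limit read from the data; inconclusive = mean under the limit, yet half or more replicates past it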;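 note: pathway switched on by Shh-conditioned medium diluted 1 in 25 in low serum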
MITF inh = MITF inhibition | TRPM1 promoter luciferase, luminescence, 24 h | actives 0.28% (n = 37,000) | AID 2240 | inhibition, % (test concentration not listed); in the data active = inhibition above about 85%; inconclusive = no clear call, values can overlap the other calls; inactive = below about 68%;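 note: human melanocyte line stably carrying TRPM1 promoter luciferase reporter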
Of the large screens only hits and unclear results are named; the others gave an inactive call. Hits are enriched below; roughly 8.1% of the tested compounds scored in any of these assays.

COc1ccc(OC)c(S(=O)(=O)N(C)CC(=O)N2CCOCC2)c1	none (no result: Shh pathway inh)
COC(=O)COc1cccc(NC(=O)c2ccc(C)cc2)c1	NOMO-1 viab 116 (no result: Shh pathway inh)
CCCN1CC=C2C(C#N)(C#N)C(N)=C(C#N)C(c3ccc(OCC(N)=O)cc3)C2(C)C1 (centres undefined)	NOMO-1 viab inconclusive
Cc1cccc(C)c1NC(=O)C1CC=CCC1C(=O)O (centres undefined)	none (no result: Shh pathway inh)
NNC(=O)CCCSc1nc2ccccc2s1	none
C=C1C(=O)O[C@@H]2/C=C(/C)[C@@H]3C/C=C(/C[C@@H](OC(=O)/C(=C/CO)CO)[C@@H]12)C[C@@](O)(C(C)C)C(=O)O3	NOMO-1 viab 107, Shh pathway inh inconclusive
C[C@@H]1CN([C@H](C)CO)C(=O)c2cc(NC(=O)Nc3ccc(C(F)(F)F)cc3)ccc2O[C@H]1CN(C)C(=O)Nc1ccc(C(F)(F)F)cc1	NOMO-1 viab 109
COc1ccc(S(=O)(=O)N(C)C[C@H]2Oc3ccc(NC(=O)Nc4cccc5ccccc45)cc3C(=O)N([C@@H](C)CO)C[C@H]2C)cc1	none
CCOC(=O)C1CCCN(S(=O)(=O)c2ccc(Cl)c(Cl)c2OC)C1 (centres undefined)	none (no result: Shh pathway inh)
C[C@H]1CN([C@@H](C)CO)C(=O)c2cccc(NC(=O)Nc3ccc(C(F)(F)F)cc3)c2O[C@@H]1CN(C)CC1CCCCC1	NOMO-1 viab 82
C[C@H]1CN([C@@H](C)CO)C(=O)c2cccc(NC(=O)c3ccc(-c4nccs4)cc3)c2O[C@@H]1CN(C)Cc1ccc(-c2ccccc2)cc1	NOMO-1 viab inconclusive
O=C(CSc1nnc(-c2cccs2)n1-c1ccccc1)Nc1ccccc1Cl	none (no result: Shh pathway inh)
CC1(C)CC(=O)C2=C(C1)N(Cc1cccnc1)C(=O)C2(NC(=O)c1ccco1)C(F)(F)F (centres undefined)	none (no result: Shh pathway inh)
CC(C)(C)[C@]1(O)CCN2C[C@H]3c4ccccc4CCc4cccc(c43)[C@@H]2C1	Shh pathway inh 78
Cc1ccc(S(=O)(=O)Nc2ccc3c(c2)C(=O)N([C@@H](C)CO)C[C@H](C)[C@H](CN(C)S(=O)(=O)c2cn(C)cn2)O3)cc1	none
C[C@@H]1CN([C@@H](C)CO)C(=O)c2cccc(NC(=O)Nc3ccc(F)cc3)c2O[C@@H]1CN(C)Cc1ccc(C(F)(F)F)cc1	NOMO-1 viab 88
C[C@@H]1CN([C@@H](C)CO)C(=O)c2cc(NC(=O)Nc3ccc(C(F)(F)F)cc3)ccc2O[C@H]1CN(C)C(=O)Nc1ccc2c(c1)OCO2	none
C[C@H]1CN([C@@H](C)CO)C(=O)c2cccc(NC(=O)c3nc4ccccc4s3)c2O[C@@H]1CN(C)Cc1ccc(C(F)(F)F)cc1	none
COc1ccc(CCNC(=S)NCCc2ccccc2)cc1OC	none
Clc1ccc2nc(NCc3ccccn3)nc(-c3ccccc3)c2c1	none (no result: Shh pathway inh)
C[C@H](CO)N1C[C@H](C)[C@H](CN(C)Cc2ccc(C(F)(F)F)cc2)Oc2ccc(NC(=O)Nc3cccc4ccccc34)cc2CC1=O	NOMO-1 viab 125.4 (no result: Shh pathway inh)
COc1ccc(CN(C)C[C@H]2Oc3ccc(NS(=O)(=O)c4ccc(C)cc4)cc3CC(=O)N([C@@H](C)CO)C[C@@H]2C)cc1	none
COc1cccc(NC(=O)CSc2nnc(-c3cccc(OC)c3)n2-c2ccc(Cl)cc2)c1	none (no result: Shh pathway inh)
Cn1c(SCC(=O)Nc2ccc3c(c2)OCCO3)nnc1-c1cnccn1	none (no result: Shh pathway inh)
CC(=O)Nc1[nH]c2c(c1C#N)CCCCC2	none
CCn1c(SCC(=O)Nc2cccc(C(=O)O)c2)nnc1-c1ccc(Cl)cc1Cl	none (no result: Shh pathway inh)
CSc1ccccc1NC(=O)CN(c1cccc([N+](=O)[O-])c1)S(C)(=O)=O	none (no result: Shh pathway inh)
C[C@@H]1CN([C@H](C)CO)C(=O)c2cccc(NC(=O)Nc3ccc(C(F)(F)F)cc3)c2O[C@@H]1CN(C)Cc1ccc(Cl)c(Cl)c1	none
COc1cccc(-c2cc(=O)c3cc(OC)ccc3o2)c1	MITF inh 93
C[C@H](CO)N1C[C@H](C)[C@@H](CN(C)C(=O)Nc2ccc(C(F)(F)F)cc2)Oc2ccc(NC(=O)Nc3ccc4c(c3)OCO4)cc2C1=O	none
O=C(NC1CCCCC1)c1c(NC(=O)c2cc(-c3cccnc3)nc3ccccc23)sc2c1CCC2	none (no result: Shh pathway inh)
CC(=O)Nc1cccc(NC(=S)NCc2ccco2)c1	none (no result: Shh pathway inh)
Cc1c(NC(=O)CNS(=O)(=O)c2ccc(Br)cc2)c(=O)n(-c2ccccc2)n1C	none (no result: Shh pathway inh)
C[C@H]1CN([C@@H](C)CO)C(=O)Cc2cc(NC(=O)Nc3cccc4ccccc34)ccc2O[C@H]1CN(C)Cc1ccc(C(F)(F)F)cc1	NOMO-1 viab 105.8
Cc1c(NC(=O)C(C)Oc2ccc(Cl)cc2Cl)cccc1-c1nc2ccccc2o1 (centres undefined)	none (no result: Shh pathway inh)
Cc1ccc2ccc(C(Nc3ccccn3)c3c(F)cccc3Cl)c(O)c2n1 (centres undefined)	NOMO-1 viab 110.0 (no result: Shh pathway inh)
O=C(c1ccccc1)c1ccc(-c2ccccc2)cc1	NOMO-1 viab 91
COc1ccc(-c2nc3ccccc3s2)cc1NC(=O)COc1ccc(Cl)cc1Cl	none (no result: Shh pathway inh)
C[C@@H]1CN([C@@H](C)CO)C(=O)Cc2cc(NC(=O)Nc3ccc(C(F)(F)F)cc3)ccc2O[C@@H]1CN(C)C(=O)Nc1cccc2ccccc12	NOMO-1 viab 83
C[C@H]1CN([C@@H](C)CO)C(=O)c2cccc(NC(=O)c3ccc(-c4nccs4)cc3)c2O[C@H]1CN(C)CC1CCCCC1	none
O=C(c1ccc(F)cc1)n1nc(-c2ccc(Cl)cc2)nc1NCc1ccco1	NOMO-1 viab 104.0 (no result: Shh pathway inh)
C/C=C(\C)C(=O)O[C@H]1C=C(CO)C(=O)[C@H](OC(C)=O)[C@H]1C(C)C	NOMO-1 viab 122
CC(C)=CCOc1cc2oc(=O)ccc2cc1O	NOMO-1 viab 108.6
O=C(O)COc1cccc(NC(=O)c2ccc(-c3ccccc3)cc2)c1	none (no result: Shh pathway inh)
C=C1C(=O)C23CC(O)C4C(C)(C(=O)OC5OC(CO)C(O)C(O)C5O)CCCC4(C)C2=CCC1(O)C3 (centres undefined)	none (no result: NOMO-1 viab, MITF inh)
CCC(C)S(=O)(=O)c1oc(-c2ccc(C)cc2)nc1S(=O)(=O)c1ccccc1 (centres undefined)	NOMO-1 viab 116 (no result: Shh pathway inh)
CS(=O)(=O)N(CC(=O)Nc1ccccc1C(=O)O)c1cccc(Cl)c1	none (no result: Shh pathway inh)
C[C@H]1CN([C@@H](C)CO)C(=O)Cc2cc(NS(=O)(=O)c3ccc(F)cc3)ccc2O[C@H]1CN(C)S(=O)(=O)c1ccccc1	none
CCOC(=O)c1oc2ccc(C=NC(C)(C)C)c(Cl)c2c1C	none
O=C(CSc1nc2ccccc2s1)Nc1cc(Cl)cc(Cl)c1	none (no result: Shh pathway inh)
C[C@@H]1CN([C@@H](C)CO)C(=O)Cc2cc(NC(=O)CCC(F)(F)F)ccc2O[C@@H]1CN(C)Cc1ccc(Oc2ccccc2)cc1	NOMO-1 viab inconclusive
NC(=O)c1c(NC(=O)C2CC(=O)N(c3ccccc3)C2)sc2c1CCCC2 (centres undefined)	none (no result: Shh pathway inh)
CCOc1cc(C2NC(=S)NC(C)=C2C(=O)Nc2ccccc2C(=O)OC)cc(Br)c1O (centres undefined)	none (no result: Shh pathway inh)
O=C(O)CCSc1nc2ccccc2s1	MITF inh inconclusive (no result: Shh pathway inh)
Cc1noc(C)c1S(=O)(=O)Nc1cccc2c1O[C@H](CN(C)Cc1ccc(C(=O)Nc3ccccc3N)cc1)[C@H](C)CN([C@@H](C)CO)C2=O	NOMO-1 viab 137 (no result: Shh pathway inh)
CCOC(=O)c1nnn2c1nc(N(Cc1ccccc1)Cc1ccccc1)c1ccccc12	none (no result: Shh pathway inh)
Cc1noc(C)c1NC(=O)Nc1ccc2c(c1)CC(=O)N([C@@H](C)CO)C[C@@H](C)[C@@H](CN(C)Cc1ccc3c(c1)OCO3)O2	none
C[C@@H]1CN([C@H](C)CO)C(=O)c2cc(NS(=O)(=O)c3cn(C)cn3)ccc2O[C@H]1CN(C)Cc1ccc(C(=O)O)cc1	none
O=C(CCN1C(=O)C2C3C=CC(C3)C2C1=O)Nc1cccc2ccccc12 (centres undefined)	none (no result: Shh pathway inh)
Cc1ccc(S(=O)(=O)Nc2ccc3c(c2)C(=O)N([C@@H](C)CO)C[C@@H](C)[C@H](CN(C)Cc2ccc(Cl)c(Cl)c2)O3)cc1	NOMO-1 viab 89 (no result: Shh pathway inh)

Bioassay records deposited in PubChem BioAssay by Broad Institute.
